Sampled rows, rich in hits. Any-hit rate of the full collection: about 1.2%.
Bcl-xL primary: inhibitors of human Bcl-xL | Q07817 | GST-Bcl-xL / FITC-Bim BH3 peptide fluorescence polarization | inhibition, % at 10.9 µM | actives 0.7% (n = 320,000) | AID 2129;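 active = inhibition above the mean of all tested compounds plus 3 SD, cutoff set per campaign, cut at about 30% in these data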;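 also: 0% = DMSO wells and 100% = unlabeled Bim-BH3 peptide competitor; inhibitors lower millipolarization by displacing the labeled peptide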
Target sequence (Q07817 whole entry, looked up): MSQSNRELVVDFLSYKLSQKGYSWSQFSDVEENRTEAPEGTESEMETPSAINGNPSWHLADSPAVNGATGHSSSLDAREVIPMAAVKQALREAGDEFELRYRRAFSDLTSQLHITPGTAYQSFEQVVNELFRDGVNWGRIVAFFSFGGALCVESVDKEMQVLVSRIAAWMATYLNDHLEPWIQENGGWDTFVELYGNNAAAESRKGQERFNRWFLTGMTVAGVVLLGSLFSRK
GLD-1 TGE inh: GLD-1-TGE RNA interaction inhibition (C. elegans); actives 0.44% (n = 320,000); AID 2280; inhibition, % at 5.96 µM; Q17339; purified GLD-1 + fluorescein TGE RNA, fluorescence polarization;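 active = percent inhibition above a per-plate cutoff, the plate mean of test compounds plus 3 SD, cut at about 30% in these data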;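 also: 0% = DMSO wells with GLD-1 and probe and 100% = wells lacking GLD-1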
cardiac RTF act: cardiac RTF calcium sensitization. P19429+P45379. IANBD-labeled TnC RTF fluorescence at EC20 calcium; 0% EC20 calcium, 100% full calcium. activation, % at 7.2 µM. actives 0.24% (n = 340,000). AID 493008;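 active = activation above the mean over all tested compounds plus 3 SD, cut at about 30% in these data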;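 also: rise in fluorescence read as greater calcium sensitivity of cardiac thin filaments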
RTF Ca sens inh: cardiac RTF calcium desensitization; P19429+P45379; IANBD-labeled cardiac RTF, Ca2+ fluorescence; inhibition, % at 7.15 µM; actives 0.12% (n = 340,000); AID 493244;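 active = inhibition above the mean inhibition of all tested compounds plus 3 SD, cut at about 17% in these data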;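 also: assay run at fixed EC70 calcium of 1.6 mM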
eLon inh: E. coli protease La inhibition; P0A9M0; inhibition, % at 7.94 µM; purified E. coli Lon protease, fluorescence polarization; actives 0.42% (n = 360,000); in the data active = inhibition above about 13%, passing the limit was not always enough;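 also: 0% = enzyme with probe and DMSO and 100% = no enzyme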
Numbers without * were called inactive; / = no result shown; + = active, no number.

SMILES	Bcl-xL primary	GLD-1 TGE inh	cardiac RTF act	RTF Ca sens inh	eLon inh
NCCS(=O)(=O)NC1CCCCC1	2.2	9.9	-2.5	-5.3	5.6
Cc1nc2cc(Cl)ccc2n1CCO	1.2	5.6	0.4	-7.3	-5.9
Cc1ccc(/C=C2\Oc3c(ccc(O)c3CN3CCN(CCO)CC3)C2=O)cc1	47.7*	-2.2	32.0*	-38.4	-50.1
Cc1ccc(C(=O)OCC(=O)NC(=O)c2ccc(C(C)(C)C)cc2)c(O)c1	62.0*	25.9	-3.8	-8.8	8.4
Cc1ccc(C2=NN(C(=O)CCC(=O)O)C(c3cn(-c4ccccc4)nc3-c3ccc(C)cc3)C2)cc1 (stereo not given)	6.9	2.5	-3.6	6.3	-1.4
O=C(c1cnn2c(C(F)(F)F)cc(-c3cccs3)nc12)N1CCN(C(c2ccccc2)c2ccccc2)CC1	85.1*	2.4	8.2	0.1	-0.2
Cn1c(=O)c(C(=O)Nc2ccccc2S(N)(=O)=O)c(O)c2ccccc21	34.0*	1.0	-2.2	0.5	-8.2
CN(C)c1ccc(/C=C/C(=O)c2cccc(Br)c2)cc1	46.1*	-21.1	135.1*	-305.9	-396.4
CCOC(=O)c1ccc2nc(C)c(CCC(C)=O)c(Cl)c2c1	1.9	4.8	-7.8	2.8	19.6*
COc1cc(/C=C2\CCCc3c2nc2ccccc2c3C(=O)O)cc([N+](=O)[O-])c1O	16.5	0.7	-1.0	10.9	5.6
CCNc1cc2oc(=O)c(CN3CCOCC3)c(C)c2cc1C	32.2*	21.8	9.6	-6.5	8.8
COc1ccc(OC)c(S(=O)(=O)Nc2ccc(F)cc2)c1	5.1	6.0	-7.8	-1.2	-5.7
Cc1ccccc1OC1C(=O)N(CC2CCCO2)C1c1ccc2c(c1)OCO2 (stereo not given)	100.1*	3.9	-9.2	1.4	-1.9
Cn1c(SCC(=O)Nc2ccccc2Cl)nnc1C1CC1	7.9	-4.5	-3.2	-5.6	-9.3
O=C(CSc1nnc(Cc2cc(=O)[nH]c(=O)[nH]2)n1-c1ccc(Cl)cc1)NCC1CCCO1 (stereo not given)	8.2	7.2	1.2	1.1	21.6*
CCOC(=O)c1c(C)[nH]c(C2=NNC(=Nc3ccc(OCC)cc3)SC2)c1C	76.7*	17.1	7.8	-11.3	-6.5
CCC(Cc1ccccc1)NC(=O)c1cc(S(=O)(=O)N2CCCCC2)c[nH]1 (stereo not given)	0.2	2.3	2.5	-2.7	9.8
CC(NC(=O)COC(=O)c1ccc2c(c1)OCCO2)c1ccccc1 (stereo not given)	/	4.8	-9.3	1.5	-11.2
CCOC(=O)N1CCC(NC(=O)CCN2C(=O)C3C4C=CC(C4)C3C2=O)CC1 (stereo not given)	4.8	4.2	-0.5	-1.9	3.8
O=C(CSc1nnnn1Cc1ccccc1)Nc1ccc2c(c1)OCCO2	4.7	-2.9	-5.1	6.6	-1.6
CCN1/C(=C/c2ccc3cc(C)ccc3[n+]2CC)Sc2cc(C)ccc21	/	/	50.9*	-104.8	-146.6
O=C(NCC1CCCO1)C1CCN(S(=O)(=O)Cc2ccccc2)CC1 (stereo not given)	1.6	150.8*	-4.0	-2.0	0.2
COc1cc(C(F)(F)F)nc2ccc(C#CCOC(=O)Nc3ccccc3)cc12	35.5*	2.6	4.2	-2.2	3.6
Cc1c(-n2cc(C(=O)c3cc(F)ccc3O)cc(C#N)c2=O)c(=O)n(-c2ccccc2)n1C	16.2	7.3	0.9	-7.9	-27.2
CCCOc1ccc(-c2c(C(=O)N/N=C(\C)c3ccco3)nnn2-c2nonc2N)cc1	69.3*	-9.8	-1.6	-3.6	19.2
SMILES	Bcl-xL primary	GLD-1 TGE inh	cardiac RTF act	RTF Ca sens inh	eLon inh
O=C(Cc1cccs1)Nc1nnc(SCc2ccc(Br)cc2)s1	3.6	-2.9	-5.7	12.2	-15.2
COc1cc(C=C(c2nc3ccccc3s2)c2nc3ccccc3s2)ccc1O	41.5*	-6.6	2.4	3.9	-21.9
O=C(CCNc1cccc(C(F)(F)F)c1)c1ccco1	-0.2	1.1	7.8	-1.1	1.6
Oc1ccc(-c2nccc(-c3ccc(Cl)cc3)n2)cc1	2.7	-1.4	-4.8	2.2	10.1
CCNC(=O)NC(=O)C(C)OC(=O)c1ccc(-n2nc(SC)sc2=S)cc1 (stereo not given)	5.9	3.0	3.5	-15.0	-4.0
N#Cc1cc(C(=O)c2cc(F)ccc2O)cn(-c2nccs2)c1=O	38.2*	10.8	53.9*	-74.8	-261.4
COc1cc(/C=C2\CCC(C)C3=C(c4cc(OC)c(OC)c(OC)c4)C(C#N)=C(N)OC32)cc(OC)c1OC (stereo not given)	/	/	39.9*	-57.1	-152.6
COc1ccc2nc(N3CCCC3)c(C#N)cc2c1	73.5*	49.0*	-5.1	-7.3	0.4
COCc1cc(=O)n2[nH]c(SCc3ccccc3)nc2n1	31.1*	-1.6	1.9	-6.8	3.6
CCOC(=O)C(=O)c1c(-c2ccccc2)nc2ccccn12	2.0	-6.9	-4.3	-5.3	0.4
CCOc1ccc(C=Nc2cccc3ncccc23)cc1	3.6	1.3	-5.0	-12.9	-4.0
CCOC(=O)C(=O)c1c(-c2ccc(C)cc2)nc2ccccn12	63.1*	7.4	8.4	-6.5	6.3
F[B-](F)(F)c1cnc2ccccc2c1	/	/	-7.4	0.6	2.0
O=C1C=C(N2CCCCC2)c2ccccc2C1=O	7.2	1.9	/	/	-5.5
O=C(Cc1ccc(Br)cc1)Nc1ccccc1N1CCCC1	7.0	-4.0	-2.1	-4.5	-2.4
Cc1ccc(S(=O)(=O)Nc2nc3ccccc3nc2Nc2cccc(S(=O)(=O)N3CCCC3)c2)cc1	36.6*	14.1	11.2	-17.5	1.3
Cc1ccccc1Nc1ncccc1C(=O)N1CCOCC1	-1.1	-2.2	0.7	-7.6	56.5*
CCOc1ccc2nc3cc(NCc4ccc(OC)cc4)ccc3c(N)c2c1	184.2*	-40.5	76.2*	-81.1	-25.4
O=C(COC(=O)c1cccc(C(=O)OCC(=O)NC2CCCCC2)n1)NC1CCCCC1	-0.6	-3.3	-4.4	-3.1	2.4
O=C(CCc1nc2ccccc2c(=O)[nH]1)NCC(=O)Nc1ccc(F)c(F)c1	7.8	2.8	-8.2	-1.9	-31.5
CC1=CC(=Nc2c(C)n(C)n(-c3ccccc3)c2=O)C=CC1=O	125.3*	75.6*	/	/	/
CN(C)CCCOc1ccc(-c2cccc3nncn23)cn1	/	/	/	/	-0.7
CCOC(=O)CCC(NC(=O)c1ccc(NCN2C(=O)CCC2=O)cc1)C(=O)OCC (stereo not given)	5.7	8.8	1.1	-1.1	-2.1
COc1ccc(Cl)cc1CN1CCN(c2nc(C)cc(C)c2C#N)CC1	78.0*	14.0	6.1	-16.6	4.5
Cc1ccc(N2C(=O)c3cccc4c(N5CCN(C)CC5)ccc(c34)C2=O)c2cccnc12	+	137.4*	/	/	/
C=CCOc1ccc(C2C(C(=O)c3cccs3)=C(O)C(=O)N2c2nnc(C)s2)cc1 (stereo not given)	100.2*	74.3*	44.3*	-42.5	13.3

Source: PubChem
